BAZ2B inh: inhibitors of human BAZ2B bromodomain. AlphaScreen BAZ2B-H3K14Ac peptide displacement. Potency, µM (series often up to 114 µM), inactives show at the highest dose activity change, negative = inhibition, actives largely listed as inhibitors. Q9UIF8. AID 504333. actives 4.4% (n = 360,000); note: % is set by controls: 0 for no effect and ±100 for the full control effect; nearly all actives have a fitted effect of over 60% in size
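BAZ2B (50 nM) with biotin-H3(5-23)K14Ac peptide (50 nM) in PBS pH 7.4, 0.01% Tween-20, preformed 30 min, then compound 30 min at room temperature; top concentration 110uM. AlphaScreen streptavidin donor/nickel chelate acceptor beads (10 ug/mL final), 20 min dark, signal read.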
JMJD2A Tudor: JMJD2A Tudor domain (human) inhibition; AlphaScreen JMJD2A-Tudor / H3K4me3 peptide binding; O75164; Potency, µM (highest dose often 114 µM), for the others: at the highest dose activity change, negative = inhibition, actives largely listed as inhibitors; actives 4.4% (n = 390,000); note: % is set by controls: 0 for no effect and ±100 for the full control effect; nearly all actives have a fitted effect of over 50% in size
HP1b binding inh: blocks HP1-beta chromodomain binding to methylated histone tails | Potency, µM (series often up to 114 µM), for the others: at the top dose activity change, negative = inhibition, hits mostly inhibitors | actives 0.56% (n = 390,000) | P83916 | AlphaScreen HP1-beta / biotin-H3K9me3 peptide binding; note: nearly all actives have a fitted effect of over 70% in size
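HP1-beta protein (50 nM final) preincubated 30 min at room temperature with biotinylated H3(1-18)K9me3 peptide (50 nM) in PBS pH 7.4, 0.01% Tween-20, then compound added for 30 min. AlphaScreen streptavidin donor/nickel chelate acceptor beads (10 ug/mL final), 30 min dark, luminescence read.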
G9a inh: blocks human histone lysine methyltransferase G9a. G9a H3K9 monomethylation, AlphaScreen, 2 h. Potency, µM (series often up to 102 µM), for inactives: at the highest dose activity, negative = inhibition, most hits filed as inhibitors. actives 8.8% (n = 350,000). Q96KQ7; note: % is set by controls: 0 for no effect and ±100 for the full control effect; nearly all actives have a fitted effect of over 75% in size
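Using a bead-based AlphaScreen, monomethylated H3K9 product from 2 h room-temperature reactions (G9a 20 nM, peptide 500 nM, SAM 20 uM) was detected with 0.5 ug/mL rabbit anti-H3K9me1 antibody.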
L3MBTL1 block: blocks human L3MBTL1 | Q9Y468 | AlphaScreen L3MBTL1–H3K9me1 peptide binding | Potency, µM (top dose mostly 57.1 µM), without a hit: at the highest dose activity, negative = inhibition, usual class: inhibitors | actives 0.66% (n = 230,000); note: % is set by controls: 0 for no effect and ±100 for the full control effect; nearly all actives have a fitted effect of over 60% in size
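First, the protein-peptide complex forms for 30 min at room temperature (L3MBTL1 50 nM, biotinylated H3K9me1 peptide 75 nM). Next, compounds are pin-transferred and incubated 30 min. Finally, AlphaScreen beads are added and read after 30 min.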
An asterisk follows results filed as active; ? = inconclusive; . = not tested or not shown; [ ] = dose if it differs, or a comment. Rows were chosen to be rich in hits. Some 11% of all compounds tested hit in one or more screens of this group. Calls come from the whole dose curve; as a rule, active = well fitted inhibition curve with a large enough effect; inconclusive = small, poorly fitted or top-dose-only effect; inactive = no such curve, though single readings can be large or run the other way. Potency is the fitted concentration of half-maximal effect.

SMILES	BAZ2B inh	JMJD2A Tudor	HP1b binding inh	G9a inh	L3MBTL1 block
Cc1ccc(C)n1-c1cccc(C(=O)O)c1	7.1µM*	.	.	4.5µM*	1.8µM*
Cc1ccc(N2CC(NC(=O)c3ccc(S(=O)(=O)N4CCCC4)cc3)CC2=O)cc1 (configuration not stated)	-12%	-21%	0%	5%[59 µM]	.
CC1CCc2nc3ccc(S(=O)(=O)N4CCC(C(=O)NC(C)c5ccccc5)CC4)cc3c(C(=O)O)c2C1 (configuration not stated)	?	-28%	13%	50µM*	.
O=C(CSc1nc2c(c(=O)[nH]1)CCCC2)Nc1ccc(Br)cc1	-12%	-21%	2%	-32%[59 µM]	.
Clc1ccc(Cl)c(-c2nc(-c3ccncc3)no2)c1	-2%	-7%	26%	27%	-21%
COCCNCCCCOc1ccc(C)cc1[N+](=O)[O-]	56µM*	2.8µM*	-21%	?	-7%
Cn1cccc1C(=O)Nc1nc(-c2ccccn2)cs1	18µM*	56µM*	?	.	32µM*
O=C(CNc1ccc2ccccc2c1)N/N=C/c1ccncc1	-20%	-17%	15%	1.4µM*	.
O=C1/C(=C/c2ccco2)SC(=S)N1CCC(=O)N1CCCCC1CCO (configuration not stated)	50µM*	-5%	37%	45µM*	.
CCN(CC)C(=O)c1sc(NC(=O)c2ccoc2C)c(C(=O)OC)c1C	0%	-29%	?	13µM*	-4%
CN(C)c1ccc(C(CNS(=O)(=O)c2ccc(F)cc2)c2c[nH]c3ccccc23)cc1 (configuration not stated)	18µM*	25µM*	?	10µM*	?
O=C(Nc1nc(-c2ccccn2)cs1)c1ccc(S(=O)(=O)N2CCCCC2)cc1	?	.	.	65%[59 µM]	.
CCc1ccc(NS(=O)(=O)c2ccc3[nH]cc(C(=O)N4CCc5ccccc54)c(=O)c3c2)cc1	?	?	?	50µM*	?
Cc1ccc(C)c(NC(=O)Cn2c(=O)ccc3cc(S(=O)(=O)N4CCCC4)ccc32)c1	2%	-10%	13%[57 µM]	0%[59 µM]	.
CCCSc1ncc(Cl)c(C(=O)Nc2sc3c(c2C(=O)NCC)CCCC3)n1	-6%	-15%	14%	-27%[59 µM]	.
Nc1[nH]n2c(=O)cc(-c3ccccc3)nc2c1N=Nc1ccc(S(N)(=O)=O)cc1	?	?	-14%	35µM*	-17%
Cc1cccc(NC(=S)NC(=O)/C=C/c2ccco2)n1	?	?	-10%	-9%[12.7 µM]	.
CCOC(=O)CN1C(=O)S/C(=C/c2ccc3c(c2)n(C)c(=O)n3C)C1=O	-3%	-31%	7%	5%[59 µM]	2%
CCCOC(=O)Nc1nc(-c2ccc(C)cc2)c(C)s1	-15%	-6%	-13%	50µM*	14%
Cc1ccc(NC(=O)c2c(C)oc3ccc(O)c(CN4CCN(Cc5ccccc5)CC4)c23)cc1	-20%	-25%	11%	-42%[59 µM]	.
C=C(C)c1cc2c(s1)c1cnn(Cc3ccccc3F)c(=O)c1n2C	.	-22%	.	.	.
CC[C@H](C)[C@H](NC(=O)[C@H](CCCN=C(N)N)NC(=O)[C@H](CCCN=C(N)N)NC(=O)[C@H](CC(C)C)NC(=O)[C@H](Cc1ccccc1)NC(=O)CNC(=O)CN)C(=O)N[C@@H](CCCN=C(N)N)C(=O)N1CCC[C@H]1C(=O)N[C@@H](CCCCN)C(=O)N[C@@H](CC(C)C)C(=O)N[C@@H](CCCCN)C(=O)O	.	.	.	12%[59 µM]	.
COC1=C(Nc2ccccc2)C(=O)c2ccccc2C1=O	14µM*	14µM*	35µM*	11µM*	32µM*
Cc1cc(Cl)ccc1NC(=O)CCC(=O)N/N=C/c1cc([N+](=O)[O-])ccc1O	6%	1%	28%	-1%	15%
Cc1nc2sc(C(=O)N(C)c3ccccc3)c(NC(=O)c3ccccc3Cl)c2c(C)c1C	-8%	-2%	15%	8%[59 µM]	.
SMILES	BAZ2B inh	JMJD2A Tudor	HP1b binding inh	G9a inh	L3MBTL1 block
CC1=C(Nc2ccc(C(=O)O)cc2)C(=O)c2ccccc2C1=O	45µM*	?	-15%	?	.
Cc1ccc2c(c1)c1c(n2C)C(C(N)=O)CCC1 (configuration not stated)	-29%	-18%	13%	40µM*	-11%
CCN1CCN(c2ccc(S(=O)(=O)N3CCOCC3)cc2NC(=O)c2ccc(Cl)s2)CC1	2%	-22%	3%	-30%	-1%
CCn1cc2nc(SCC(=O)Nc3ccc(C)cc3)n(Cc3ccc(C)cc3)c(=O)c2n1	-19%	-20%	25%	-4%[59 µM]	.
CCCCCCOc1ccc(C2C(=O)N(C3CCCCC3)CC(=O)N2CCC)cc1 (configuration not stated)	4%	2%	12%	16%[59 µM]	.
Cc1ccc(C(=O)N2c3nc(-c4ccco4)nn3C3(CCCCC3)[C@@H]3CCCC[C@@H]32)cc1	?	-25%	-1%	?	.

High-throughput results: PubChem, National Center for Advancing Translational Sciences (NCATS)
